ASM inhibitor – human S-ASM enzyme inhibition. P17405. 0.006% of 340,000 active. Potency, µM (series often up to 57.5 µM), for inactives: at the highest dose activity change, negative = inhibition, hits mostly inhibitors. placental ASM, HMU-PC fluorogenic substrate, 60 min. AID 504937; note: potency is the fitted concentration of half-maximal effect
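qHTS format. ASM enzyme prepared from human placenta hydrolyses the fluorogenic substrate HMU-PC0 (9 uM final) over 60 min at 37 °C after a 10 min compound preincubation.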
Vif-A3F inh – inhibitors of Vif-A3F interaction; HeLa A3F-eYFP + Vif (tagged APOBEC3F with the HIV-1 protein that degrades it), YFP fluorescence increase; Potency, µM (titrated, usually from 46.1 µM), for the others: at the top dose activity, negative = active; 0.2% of 390,000 active; AID 602313; note: potency is the fitted concentration of half-maximal effect; % of control where 0% means no effect; nearly all actives have a fitted effect of over 65% in size
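HeLa cells stably expressing A3F-eYFP plus Vif, plated and incubated overnight at 37 deg C, then exposed to compounds overnight at 37 deg C. Blocked degradation read as raised yellow fluorescence (Ex 488/Em 500-530).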
12-LOX inh – blocks human arachidonate 12S-lipoxygenase. P18054. purified 12hLO, xylenol orange hydroperoxide absorbance. 1.1% of 580,000 active. Potency, µM (top dose mostly 108 µM), without a hit: top-dose activity change, negative = inhibition, hits mostly inhibitors; note: potency is the fitted concentration of half-maximal effect; % is set by controls: 0 for no effect and ±100 for the full control effect
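Purified human 12hLO (150 nM final) in 25 mM Hepes, 0.01% Triton X-100, pH 7.0 was preincubated 15 min at room temperature with compound. Then 40 uM arachidonic acid was added, 30 min. Hydroperoxide was read by Fe-XO absorbance ratio 573/405 nm.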
pAkt inh – Akt phosphorylation inhibition. Neuro2A IGF-stimulated pAkt S473 HTRF, 20 min; active compounds read low. activity change, % for hits at 50 µM. 0.32% of 360,000 active. AID 651550; in the data active = activity change below about -80%; inconclusive = mostly about -51% to -80%; note: % is set by controls: 0 for no effect and ±100 for the full control effect
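Neuro2A cells (4,500/well, DMEM with 0.5% FBS) were treated with compound at a single 50 µM final concentration, stimulated with 6 nM IGF for 20 min at 37 °C, and lysed. Phospho-Akt Ser473 was read by HTRF as 665/615 ratio ×10^4.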
TSG101-PTAP inh – blocks PTAP/TSG101 interaction to inhibit HIV-1 budding | Q99816 | 340,000 tested, under 10 active | AID 493005 | Potency, µM (highest dose often 115 µM), for inactives: at the highest dose activity change, negative = inhibition, most hits filed as inhibitors | Fluorescence polarization, FITC-PTAP peptide / Tsg101 binding; active = well fitted inhibition curve with a large enough effect in the main read-out, with a control signal flat, not every such curve was filed as active; inconclusive = small, poorly fitted or top-dose-only effect, or effect the other way, or a change in a side signal; inactive = no such curve, though single readings can be large or run the other way; note: potency is the fitted concentration of half-maximal effect; % of control where 0% means no effect
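Steps: Tsg101 binding domain dispensed (10 uM final), compounds pinned in DMSO, FITC-labeled PTAP-motif peptide added (50 nM final); after 20 min binding at room temperature, polarization measured.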
Vif-APOBEC3G blk – inhibitors of Vif-APOBEC3G interaction | Q9HC16 | HeLa A3G-eYFP + Vif (tagged APOBEC3G with the HIV-1 protein that degrades it), YFP fluorescence, overnight | Potency, µM (titrated, usually from 46.1 µM), for the others: at the top dose activity, negative = active, usual class: inhibitors | 0.076% of 410,000 active; note: potency is the fitted concentration of half-maximal effect; % is set by controls: 0 for no effect and ±100 for the full control effect; nearly all actives have a fitted effect of over 60% in size
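Read-out is eYFP fluorescence (Ex 488/Em 500-530) from Vif-expressing HeLa A3G-eYFP cells; more signal means A3G escaped Vif-mediated degradation. Cells plated overnight, compound pinned in, incubated overnight at 37 deg C.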
An asterisk follows results filed as active; i = inactive; ? = inconclusive; · = no result shown; ! = not confirmed by another sample. An excerpt weighted towards active compounds, which were near 1.4% of everything screened. Unless noted, calls come from the whole dose curve; as a rule, active = well fitted curve in the direction sought with a large enough effect; inconclusive = small, poorly fitted or top-dose-only effect, or another doubt; inactive = no such curve, though single readings can be large; an effect the other way counts as inactive or inconclusive.

SMILES	ASM inhibitor	Vif-A3F inh	12-LOX inh	pAkt inh	TSG101-PTAP inh	Vif-APOBEC3G blk
COc1ccc([C@H]2[C@H](C(=O)C(C)(C)C)N3N=Cc4ccccc4C3[C@]23N=C(c2ccccc2)OC3=O)cc1 (stereo partly specified)	-1.6%	0.4%	-11.6%	i	-2.2%	-2.4%
CCCCOc1ccc(-n2nc(C)cc2C)nn1	-0.8%	-12.1%	-5.1%	-100.9%*	-12.2%	-2.5%
C=CCNc1nc(-c2ccc(S(=O)(=O)N3CCCCCC3)cc2)cs1	·	·	-2.9%	·	·	·
COc1ccc(/C=C(/CC(=O)O)c2nc3ccccc3s2)cc1	·	·	2.24µM*	·	·	·
CC(C)NS(=O)(=O)c1ccc(C(=O)NCc2ccc(-c3nc4ccccc4s3)o2)cc1	·	·	25.1µM*	·	·	·
CCOC(=O)c1c(N)sc(C(N)=O)c1C	1.5%	-3.9%	-14.0%	i	-5.9%	-3.0%
N#C/C(=C/C1=Cc2cc(Cl)ccc2OC1)c1nc2ccccc2[nH]1	·	·	15.8µM*	·	·	·
CCn1ccc(C(=O)NC2=C(C#N)CCC2)n1	2.1%	0.8%	-27.3%	-115.0%*	-5.2%	-7.6%
Nc1nc2c(s1)C(c1ccccc1OCc1ccccc1Cl)CC(=O)N2 (stereo unspecified)	·	·	0.891µM*	·	·	·
c1ccc(-c2nn3c(Cn4nnc5ccccc54)nnc3s2)cc1	-11.2%	-0.4%	14.1µM*	i	-7.7%	-2.4%
CN1CCN(c2ncc3nc(-c4cn(C)c5ccccc45)c(=O)n(-c4ccccc4)c3n2)CC1	·	·	6.31µM*	·	·	·
Cc1ccc(NC(=O)CN(C)S(=O)(=O)c2ccc3[nH]c(=O)oc3c2)c(C)c1	4.2%	1.2%	?	i	-2.1%	4.4%
NC1(C(=O)O)CCC1	·	·	1.41µM*!	·	·	·
O=C1CC(N2CCN(c3ccc(Cl)c(Cl)c3)CC2)C(=O)N1 (stereo unspecified)	0.3%	1.2%	?	-119.7%*	-3.7%	-0.4%
Cc1cccc(NC(=S)N/N=C2/CCCCc3ccccc32)c1	-1.3%	-17.5%	31.6µM*	i	-4.7%	-2.5%
Cc1ccc(OCCn2c(C)c(/C=N/n3cnnc3)c3ccccc32)cc1	-8.3%	3.1%	-18.6%	i	-7.2%	-5.2%
Cc1cccc(NC(=S)/N=C(\N)Nc2nc(C)c3ccc(C)cc3n2)c1	?	-2.6%	?	i	-0.9%	-5.9%
CCN(CC)c1ccc(NS(=O)(=O)c2ccc3c(c2)CCCC3)cc1C(=O)O	·	·	7.94µM*	·	·	·
CC(C)C[C@@H](CN1CCCC1CN1C(=S)NC[C@@H]1Cc1ccccc1)N1C[C@H](Cc2ccccc2)N(CCc2ccccc2)C1=S (stereo partly specified)	·	·	39.8µM*	i	·	·
FC(F)(F)c1ccccc1-c1cncnc1NCc1cccnc1	·	·	-27.9%	·	·	·
Cc1cc2nc(SCCOC(=O)Nc3cccc(Cl)c3)nc(C)c2cc1C	-23.2%	25.1µM*	-3.6%	i	-0.7%	-3.0%
O=C(O)C(c1c[nH]c2cc(Cl)ccc12)N1CCN(CCOc2ccc(Cl)cc2)CC1 (stereo unspecified)	·	·	35.5µM*	·	·	·
N#Cc1ccc2c(c1)nnn2-c1ccccc1	-0.5%	-0.2%	0.0%	i	0.0%	-2.5%
CCCS(=O)(=O)N1CCCC1C(=O)NC1CCCC1 (stereo unspecified)	·	·	33.4%	·	·	·
CN1CC2(CCN(C(=O)NCCc3ccccc3)CC2)CC1C(=O)N1CCOCC1 (stereo unspecified)	·	·	-17.7%	·	·	·
Cn1c(=O)c2c(nc(NCC(O)CO)n2Cc2c(F)cccc2Cl)n(C)c1=O (stereo unspecified)	·	·	-5.5%	·	·	·
CCCC(NC(=O)NCc1ccc(F)cc1)C(=O)N(C)CC(=O)N(CC)CC (stereo unspecified)	·	·	-7.1%	·	·	·
